Drawing on the supplement of paper PMC10849652, this text covers log2 fold change for 38 targets.

The full data set covers some 7,900 targets. This sample favours those with a hit. About 0.6% of all pairs of compound and target were hits.

Chain of UniProt Q92609 (Q92609 whole entry, looked up): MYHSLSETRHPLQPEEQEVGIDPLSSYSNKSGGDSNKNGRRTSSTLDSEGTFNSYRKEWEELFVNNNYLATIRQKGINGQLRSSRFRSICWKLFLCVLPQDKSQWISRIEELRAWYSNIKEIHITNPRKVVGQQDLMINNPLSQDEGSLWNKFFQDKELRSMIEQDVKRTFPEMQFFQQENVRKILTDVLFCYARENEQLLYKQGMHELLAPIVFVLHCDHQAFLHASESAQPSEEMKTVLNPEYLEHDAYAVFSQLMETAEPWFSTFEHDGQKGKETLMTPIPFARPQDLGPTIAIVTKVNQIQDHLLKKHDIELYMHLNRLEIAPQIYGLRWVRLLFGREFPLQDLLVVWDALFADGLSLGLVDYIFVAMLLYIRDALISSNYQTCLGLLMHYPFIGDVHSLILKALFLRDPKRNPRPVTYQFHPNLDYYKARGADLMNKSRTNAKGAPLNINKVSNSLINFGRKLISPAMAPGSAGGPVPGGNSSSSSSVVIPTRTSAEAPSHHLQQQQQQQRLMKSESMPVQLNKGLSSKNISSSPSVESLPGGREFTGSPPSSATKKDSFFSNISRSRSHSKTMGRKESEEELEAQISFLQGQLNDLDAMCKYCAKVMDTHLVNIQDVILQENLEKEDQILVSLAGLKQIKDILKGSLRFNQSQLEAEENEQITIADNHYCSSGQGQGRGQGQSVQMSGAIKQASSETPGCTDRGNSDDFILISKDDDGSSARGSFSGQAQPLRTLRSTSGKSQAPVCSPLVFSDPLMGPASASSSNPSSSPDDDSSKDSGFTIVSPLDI
Chain of UniProt Q92797 (Q92797 whole entry, looked up): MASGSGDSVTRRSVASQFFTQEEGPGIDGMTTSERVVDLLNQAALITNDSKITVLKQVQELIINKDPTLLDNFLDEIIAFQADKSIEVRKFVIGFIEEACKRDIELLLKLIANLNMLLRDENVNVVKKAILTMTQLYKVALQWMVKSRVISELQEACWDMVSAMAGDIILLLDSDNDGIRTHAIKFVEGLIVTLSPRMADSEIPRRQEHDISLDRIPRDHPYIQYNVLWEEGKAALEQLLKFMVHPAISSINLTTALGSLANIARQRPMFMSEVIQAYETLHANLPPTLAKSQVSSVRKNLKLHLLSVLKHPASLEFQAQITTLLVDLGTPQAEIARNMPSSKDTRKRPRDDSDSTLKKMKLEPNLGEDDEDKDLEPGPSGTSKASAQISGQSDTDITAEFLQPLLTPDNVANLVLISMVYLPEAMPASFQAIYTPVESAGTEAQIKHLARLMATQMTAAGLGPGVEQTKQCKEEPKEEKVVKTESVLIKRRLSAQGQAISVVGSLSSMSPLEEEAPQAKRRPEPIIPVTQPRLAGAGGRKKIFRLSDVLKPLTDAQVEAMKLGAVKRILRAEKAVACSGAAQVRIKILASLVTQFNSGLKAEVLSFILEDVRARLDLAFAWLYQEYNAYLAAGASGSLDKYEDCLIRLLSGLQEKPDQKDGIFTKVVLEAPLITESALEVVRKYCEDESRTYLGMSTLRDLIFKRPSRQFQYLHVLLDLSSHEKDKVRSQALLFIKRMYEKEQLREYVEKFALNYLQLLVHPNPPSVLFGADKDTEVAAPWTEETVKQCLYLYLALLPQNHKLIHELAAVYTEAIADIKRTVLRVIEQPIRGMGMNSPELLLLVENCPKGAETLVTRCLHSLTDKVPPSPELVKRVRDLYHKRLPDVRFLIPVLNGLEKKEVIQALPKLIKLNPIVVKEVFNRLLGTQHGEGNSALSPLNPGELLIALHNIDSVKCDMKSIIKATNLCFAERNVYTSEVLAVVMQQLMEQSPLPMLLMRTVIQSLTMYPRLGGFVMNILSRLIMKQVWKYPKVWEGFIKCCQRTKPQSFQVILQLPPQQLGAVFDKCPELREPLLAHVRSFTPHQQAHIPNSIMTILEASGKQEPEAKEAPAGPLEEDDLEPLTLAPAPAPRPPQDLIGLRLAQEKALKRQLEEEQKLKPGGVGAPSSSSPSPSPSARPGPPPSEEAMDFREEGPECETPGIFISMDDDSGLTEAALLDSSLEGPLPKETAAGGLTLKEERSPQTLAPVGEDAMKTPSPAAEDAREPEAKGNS
Chain of UniProt Q01130 (Q01130 whole entry, looked up): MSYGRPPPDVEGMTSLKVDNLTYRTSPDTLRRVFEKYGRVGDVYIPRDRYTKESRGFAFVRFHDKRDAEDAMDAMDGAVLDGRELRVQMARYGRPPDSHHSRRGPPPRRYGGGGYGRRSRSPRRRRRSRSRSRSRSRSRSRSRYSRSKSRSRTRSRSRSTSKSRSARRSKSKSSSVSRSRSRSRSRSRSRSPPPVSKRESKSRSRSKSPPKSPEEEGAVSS
Chain of UniProt Q9NUY8 (Q9NUY8 whole entry, looked up): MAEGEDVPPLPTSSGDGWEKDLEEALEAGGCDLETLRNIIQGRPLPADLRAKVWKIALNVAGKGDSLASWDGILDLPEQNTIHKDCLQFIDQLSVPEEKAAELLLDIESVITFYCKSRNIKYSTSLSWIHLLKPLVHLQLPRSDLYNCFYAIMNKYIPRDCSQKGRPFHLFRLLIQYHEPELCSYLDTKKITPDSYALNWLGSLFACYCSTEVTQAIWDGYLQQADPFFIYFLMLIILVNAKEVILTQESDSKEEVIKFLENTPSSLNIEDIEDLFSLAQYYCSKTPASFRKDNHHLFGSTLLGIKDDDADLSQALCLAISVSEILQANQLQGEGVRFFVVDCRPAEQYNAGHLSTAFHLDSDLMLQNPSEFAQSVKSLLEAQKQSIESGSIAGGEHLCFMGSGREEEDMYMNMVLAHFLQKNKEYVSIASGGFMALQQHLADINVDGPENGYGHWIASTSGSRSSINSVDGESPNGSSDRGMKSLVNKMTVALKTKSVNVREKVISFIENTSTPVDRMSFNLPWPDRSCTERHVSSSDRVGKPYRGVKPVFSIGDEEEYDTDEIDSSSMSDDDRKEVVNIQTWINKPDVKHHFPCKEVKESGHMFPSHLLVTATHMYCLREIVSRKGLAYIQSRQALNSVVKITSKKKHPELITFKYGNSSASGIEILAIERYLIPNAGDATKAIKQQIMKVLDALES
Chain of UniProt Q96DI7 (Q96DI7 whole entry, looked up): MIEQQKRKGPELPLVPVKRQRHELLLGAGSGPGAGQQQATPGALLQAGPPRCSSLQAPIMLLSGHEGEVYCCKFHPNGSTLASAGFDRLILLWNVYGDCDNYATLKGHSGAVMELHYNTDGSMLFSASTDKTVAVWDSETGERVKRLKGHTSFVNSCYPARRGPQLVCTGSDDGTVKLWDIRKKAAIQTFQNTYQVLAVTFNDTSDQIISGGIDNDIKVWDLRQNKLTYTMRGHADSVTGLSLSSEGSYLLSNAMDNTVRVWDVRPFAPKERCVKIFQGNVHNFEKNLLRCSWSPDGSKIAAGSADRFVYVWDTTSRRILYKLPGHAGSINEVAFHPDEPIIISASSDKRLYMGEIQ
Chain of UniProt Q13247 (Q13247 whole entry, looked up): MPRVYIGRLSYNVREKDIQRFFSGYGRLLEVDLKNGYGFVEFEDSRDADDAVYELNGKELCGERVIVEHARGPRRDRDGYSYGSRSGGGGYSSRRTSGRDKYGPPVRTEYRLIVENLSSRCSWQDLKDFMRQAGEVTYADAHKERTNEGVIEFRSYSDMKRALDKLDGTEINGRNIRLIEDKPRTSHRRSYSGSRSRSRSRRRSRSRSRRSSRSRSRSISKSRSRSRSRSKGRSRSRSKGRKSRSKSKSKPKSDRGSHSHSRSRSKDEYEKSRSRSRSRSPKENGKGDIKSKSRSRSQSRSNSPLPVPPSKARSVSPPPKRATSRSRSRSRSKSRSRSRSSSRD
Chain of UniProt Q8NBW4 (Q8NBW4 whole entry, looked up): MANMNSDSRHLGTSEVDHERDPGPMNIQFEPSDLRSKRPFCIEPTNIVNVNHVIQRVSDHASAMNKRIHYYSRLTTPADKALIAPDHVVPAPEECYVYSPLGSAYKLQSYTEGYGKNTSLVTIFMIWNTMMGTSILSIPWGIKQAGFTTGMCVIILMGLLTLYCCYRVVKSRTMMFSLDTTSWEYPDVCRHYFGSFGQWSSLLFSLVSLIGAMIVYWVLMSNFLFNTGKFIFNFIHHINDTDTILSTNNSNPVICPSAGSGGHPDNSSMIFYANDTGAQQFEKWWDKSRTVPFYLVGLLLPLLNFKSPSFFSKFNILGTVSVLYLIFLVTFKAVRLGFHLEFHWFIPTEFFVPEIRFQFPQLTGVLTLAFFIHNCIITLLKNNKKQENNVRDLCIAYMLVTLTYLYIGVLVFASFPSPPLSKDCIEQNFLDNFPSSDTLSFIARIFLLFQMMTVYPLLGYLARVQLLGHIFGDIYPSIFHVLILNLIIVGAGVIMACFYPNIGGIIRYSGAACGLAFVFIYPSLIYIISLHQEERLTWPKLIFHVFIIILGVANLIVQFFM
Chain of UniProt P31641 (P31641 whole entry, looked up): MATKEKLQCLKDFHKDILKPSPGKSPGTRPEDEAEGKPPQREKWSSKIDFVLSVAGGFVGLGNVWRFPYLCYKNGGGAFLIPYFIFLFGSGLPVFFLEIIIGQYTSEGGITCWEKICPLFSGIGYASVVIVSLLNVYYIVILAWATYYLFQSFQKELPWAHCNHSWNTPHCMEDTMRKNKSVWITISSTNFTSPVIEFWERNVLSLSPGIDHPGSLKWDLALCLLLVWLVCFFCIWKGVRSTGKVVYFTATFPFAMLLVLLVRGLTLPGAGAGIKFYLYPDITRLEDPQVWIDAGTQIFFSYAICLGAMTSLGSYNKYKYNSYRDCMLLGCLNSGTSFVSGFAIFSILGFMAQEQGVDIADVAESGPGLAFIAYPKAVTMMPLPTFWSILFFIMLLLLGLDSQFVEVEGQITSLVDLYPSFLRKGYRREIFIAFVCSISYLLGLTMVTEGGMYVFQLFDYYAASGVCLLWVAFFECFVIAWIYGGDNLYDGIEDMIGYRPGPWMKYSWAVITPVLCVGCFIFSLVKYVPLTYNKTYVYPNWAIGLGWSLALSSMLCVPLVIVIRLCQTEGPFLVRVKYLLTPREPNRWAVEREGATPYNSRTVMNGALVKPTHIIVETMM
Chain of UniProt Q9Y5J6 (Q9Y5J6 whole entry, looked up): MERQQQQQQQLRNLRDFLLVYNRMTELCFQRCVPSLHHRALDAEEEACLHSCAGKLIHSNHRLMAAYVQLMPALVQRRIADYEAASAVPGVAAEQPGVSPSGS

Compound in the assay: CC1=C2C(=CC=C1)N=C(N(C2=O)C3=CC=CC=C3C)CN4C=NC5=C(N=CN=C54)N
Nature of the assay: log2 fold change, soluble protein after heating vs DMSO (PISA); higher = thermal stabilisation; K562 cells, 10 uM, 30 min; active = over 0.2 and 3.5 SD of the protein, either way, in both replicates (recomputed). The essentials:
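K562 cells at 2×10^6 cells/mL were treated for 30 min with 10 μM compound, and aliquots were heated for 3 min over 48°C-58°C before pooling. Extraction used PBS with 0.5% NP-40 at 4°C, and soluble protein was the supernatant after 21,000xg for 90 min, measured by TMTpro 16plex LC-MS/MS with channel sums equalised. Thermal stability values, relative to control samples and from duplicates, are log2 fold changes.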
In the case of SLC25A42 (UniProt Q86VD7), the log2 fold change was -0.019 (inactive).
Next, TELO2 (UniProt Q9Y4R8): 0.037 (inactive); ST3GAL2 (UniProt Q16842): 0.011 (inactive).
Consider TBC1D5 isoform 2 (UniProt Q92609), for which the log2 fold change was 0.066 (inactive).
With SRSF2 (UniProt Q01130), the log2 fold change is -0.052 (inactive).
Next, TIMM10B (UniProt Q9Y5J6): 0.058 (inactive); TBC1D23 (UniProt Q9NUY8): 0.034 (inactive).
As for STOM (UniProt P27105), the figure is -0.014 (inactive); as for SLC30A10 (UniProt Q6XR72), 0.113 (inactive).
On to TLK2 isoform 2 (UniProt Q86UE8), for which the log2 fold change is 0.041 (inactive).
As for TATDN2 (UniProt Q93075), the log2 fold change is -0.037 (inactive).
In the case of SLC6A6 (UniProt P31641), the log2 fold change was 0.039 (inactive).
SLC38A2 (UniProt Q96QD8): the log2 fold change is 0.024 (inactive).
Take SMIM20 isoform 2 (UniProt Q8N5G0): the log2 fold change was 0.081 (inactive).
On to TMBIM6 isoform 2 (UniProt P55061), for which the log2 fold change was 0.041 (inactive).
Turning to SLC38A9 (UniProt Q8NBW4), the log2 fold change was 0.065 (inactive).
As for SORT1 (UniProt Q99523), the log2 fold change is -0.03 (inactive).
As to STK38L (UniProt Q9Y2H1), the log2 fold change is 0.162 (inactive).
With TK1 (UniProt K7ERV3), the log2 fold change is 0.083 (inactive).
As for SMAP (UniProt O00193), the figure is 0.03 (inactive).
As for STRN (UniProt O43815), the log2 fold change is -0.003 (inactive).
As for SLC39A11 (UniProt Q8N1S5), the log2 fold change is 0.078 (inactive).
For the target SMC5 (UniProt Q8IY18), the log2 fold change is -0.006 (inactive).
As to TIMM21 (UniProt Q9BVV7), the log2 fold change was 0.024 (inactive).
As to SURF1 (UniProt Q15526), the log2 fold change was 0.15 (inactive).
As to SNRNP40 (UniProt Q96DI7), the log2 fold change was 0.007 (inactive).
As for STK39 (UniProt Q9UEW8), the figure is 0.034 (inactive); as for SYMPK (UniProt Q92797), 0.101 (inactive).
As for SRRM2 (UniProt Q9UQ35), the figure is 0 (inactive); as for TGFBR1 isoform 2 (UniProt P36897), -0.047 (inactive); as for SRSF6 (UniProt Q13247), -0.109 (inactive).
For the target TM9SF2 (UniProt Q99805), the log2 fold change is 0.054 (inactive).
Regarding STK26 (UniProt Q9P289), the log2 fold change was -0.006 (inactive).
For SNRNP27 (UniProt Q8WVK2), the log2 fold change is 0.021 (inactive).
With SUPT16H (UniProt Q9Y5B9), the log2 fold change is 0.279 (inactive).
SMDT1 (UniProt Q9H4I9): the log2 fold change is -0.081 (inactive).
Consider SPR (UniProt P35270), for which the log2 fold change is 0.031 (inactive).
Consider SMPD4 isoform 2 (UniProt Q9NXE4), for which the log2 fold change was -0.048 (inactive).
